Assay results as given in PubChem BioAssay AID703 (NMMLSC, 2007).
The source made the active and inactive calls. No rule for the calls is given here.

Biological target: Integrin alpha-4 (Homo sapiens) (UniProt P13612)
Experiment: VLA-4 ligand binding increase, concentration series – cell-based, LDV-FITC binding, flow cytometry, dose response (AID 703)
Conditions: Jurkat cells, active compounds read high

Sequence of Integrin alpha-4 (Homo sapiens) (P13612 whole entry, looked up): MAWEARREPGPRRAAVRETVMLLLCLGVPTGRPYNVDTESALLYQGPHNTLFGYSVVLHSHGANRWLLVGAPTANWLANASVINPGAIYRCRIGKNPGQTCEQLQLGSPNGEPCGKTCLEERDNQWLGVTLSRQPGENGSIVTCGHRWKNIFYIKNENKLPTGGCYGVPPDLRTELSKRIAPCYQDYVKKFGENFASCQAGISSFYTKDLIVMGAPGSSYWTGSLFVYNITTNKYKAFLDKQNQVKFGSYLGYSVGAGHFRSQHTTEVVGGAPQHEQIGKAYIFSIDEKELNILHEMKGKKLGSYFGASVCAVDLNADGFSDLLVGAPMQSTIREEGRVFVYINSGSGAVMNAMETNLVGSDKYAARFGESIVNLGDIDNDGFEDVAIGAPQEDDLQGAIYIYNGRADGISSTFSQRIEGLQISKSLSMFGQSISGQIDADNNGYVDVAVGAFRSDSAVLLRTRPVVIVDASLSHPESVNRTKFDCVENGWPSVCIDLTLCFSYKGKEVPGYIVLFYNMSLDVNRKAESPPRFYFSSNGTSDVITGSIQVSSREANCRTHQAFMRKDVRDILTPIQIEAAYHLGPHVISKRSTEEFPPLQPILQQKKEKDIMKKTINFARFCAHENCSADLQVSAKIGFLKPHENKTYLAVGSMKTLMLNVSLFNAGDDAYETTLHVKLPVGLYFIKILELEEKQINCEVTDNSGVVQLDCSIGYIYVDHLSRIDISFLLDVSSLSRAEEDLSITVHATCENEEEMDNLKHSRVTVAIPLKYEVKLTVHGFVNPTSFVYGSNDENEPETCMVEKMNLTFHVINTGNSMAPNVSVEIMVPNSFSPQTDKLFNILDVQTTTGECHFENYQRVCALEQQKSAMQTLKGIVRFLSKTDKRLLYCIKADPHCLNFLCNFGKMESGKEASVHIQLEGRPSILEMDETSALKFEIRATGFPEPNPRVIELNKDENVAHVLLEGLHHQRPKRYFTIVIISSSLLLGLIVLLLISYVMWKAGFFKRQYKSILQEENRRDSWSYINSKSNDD

Activation at 0 C, inactive:
CN(C)CCCN1c2ccccc2Sc2ccc(C(F)(F)F)cc21 0
CCCCC[C@H](O)/C=C/[C@H]1C=CC(=O)[C@@H]1C/C=C\CCCC(=O)O 0
N#Cc1c(N2CCCC2)nc(N)c2c(N)nc(N3CCCC3)cc12 0
COC(=O)C1CCN(C(=O)NC(C)(C)C)CC1 0
